# Where “and” joins values, the source holds several entries; their conditions need not be identical. Equal entries are not always repeated. More than one record can exist for a structure, and the calls need not agree. Calls of active or inactive are those of the source. How the source made its calls: active means hit-call score of the fitted dose curve at least 0.9, where 1 is the maximum; inactive means score below 0.9.
# Read-out: Matrix Metallopeptidase 1 (MMP1), MMP1 (gene 4312)
# Assay: BSK_hDFCGF_MMP1: BioMAP Diversity Plus: hDFCGF Assay for Matrix Metallopeptidase 1 (MMP1) Biomarker Activity (AID 2283064)
# Conditions: primary human foreskin fibroblasts; actives raise or lower the signal
# Protocol: BSK_hDFCGF is a cell-based, multiplexed-readout assay that uses foreskin fibroblast, a human skin primary cell, with measurements taken at 24 hours after chemical dosing in a 96-well plate.BSK_hDFCGF_MMP1 is an assay component measured in the BSK_hDFCGF assay. It measures MMP-1 antibody related to regulation of gene expression using ELISA technology.Data from the assay component BSK_hDFCGF_MMP1 was analyzed into 1 assay endpoint. This assay endpoint, BSK_hDFCGF_MMP1, was analyzed with bidirectional fitting relative to DMSO as the negative control and baseline of activity. Using a type of binding reporter, gain or loss-of-signal activity can be used to understand changes in the signaling as they relate to the gene MMP1. Furthermore, this assay endpoint can be referred to as a primary readout, because this assay has produced multiple assay endpoints where this one serves a signaling function. To generalize the intended target to other relatable targets, this assay endpoint is annotated to the protease intended target family, where the subfamily is matrix metalloproteinase.
# The levels of cell surface (or secreted, indicated by the prefix "s") biomarker endpoints were measured by ELISA. Overt cytotoxicity to cells in confluent adherent cultures (all systems other than the BT system) was assessed by measuring total protein levels using sulforhodamine B (SRB) staining in parallel cultures at the time of biomarker measurements, indicated as SRB endpoints. For proliferation assays for adherent cell types, individual cell types are cultured at sub-confluence and relative cell numbers quantified by SRB staining at time points optimized for each system (48 h: 3C and CASM3C systems; 72 h: BT and HDF3CGF systems; 96 h: SAg system). SRB was performed by staining cells with 0.1% SRB after fixation with 10% TCA and reading wells at 560 nm.Viability and proliferation of PBMC (T cells) was quantified by Alamar Blue reduction for the SAg and BT systems. For PBMC viability (referred to as PBMC Cytotoxicity within the assay endpoint names), cells were plated (75,000/well in a 96-well plate) and then chemical samples added for 1 h before addition of activators, SEB and TSST-1 (20 ng/mL final concentration each). Cells were incubated for 90 h. Then, Alamar Blue (20 uL/well) (Invitrogen, Cat DAL1100) was added for 6 h, and the plates were read with a fluorescence microplate reader at 546/580 nm (excitation/emission). For PBMC proliferation, cells were plated and activated as above but incubated for only 16 h prior to addition of Alamar Blue. Plates were read after 6 h.
SMILES,outcome,AC50
CC(C)CC(=O)CC(C)CC(C)C (stereo not drawn),inactive,–
COc1ccccc1Oc1c(NS(=O)(=O)c2ccc(C(C)(C)C)cc2)nc(-c2ncccn2)nc1OCCO,inactive,–
Cc1c(C(N)=O)cc([N+](=O)[O-])cc1[N+](=O)[O-],inactive,–
CCCCCCCCCCC1CO1 (stereo not drawn),–,20 µM (active)
CCCCCCC(O)CCCCCCCCCCC(=O)OC (stereo not drawn),inactive,–
O=C(C(=O)c1ccccc1)c1ccccc1,inactive,–
CN(C)Cc1cc(C(C)(C)C)c(O)c(C(C)(C)C)c1,inactive,20 µM (active)
COc1cc(CNC(=O)CCCC/C=C/C(C)C)ccc1O,inactive,–
O=[N+]([O-])c1cc(S(=O)(=O)Nc2ccccc2)ccc1Nc1ccccc1,–,30.9 µM (active) and 36.7 µM (active)
CCCCC(CC)COC(=O)C=Cc1ccc(OC)cc1 (stereo not drawn),inactive,–
Cc1cc(-n2nc3ccc(Cl)cc3n2)c(O)c(C(C)(C)C)c1,inactive,–
COC(=O)/C=C\C(=O)OC,inactive,–
Cc1cccnc1,inactive,–
CC[N+](CC)(CC(=O)Nc1c(C)cccc1C)Cc1ccccc1 (tested in a mixture with another compound),inactive,–
CN(C)CCC(c1ccc(Cl)cc1)c1ccccn1 (stereo not drawn),inactive,–
CN(C)c1ccc(C(c2ccccc2)c2ccc(N(C)C)cc2)cc1,inactive,–
CC(C)C1OCCN1CCOC(=O)NCCCCCCNC(=O)OCCN1CCOC1C(C)C (stereo not drawn),inactive,–
C1CN(CCOCCN2CCOCC2)CCO1,inactive,–
CC[N+](CC)(CC(=O)Nc1c(C)cccc1C)Cc1ccccc1,inactive,–
OC(C(F)(F)F)(C(F)(F)F)C(O)(C(F)(F)F)C(F)(F)F,inactive,–
CCCCCCCCCCCCCCCCCC[N+](C)(C)C,–,7.66 µM (active)
Oc1cccc2ccccc12,inactive,–
CCCCCCCCCC/C=C/C1CC(=O)OC1=O (stereo not drawn),inactive,–
COc1ccc(C(=O)c2ccccc2O)c(O)c1,inactive,–
CCC[Si](OC(C)=O)(OC(C)=O)OC(C)=O,inactive,–
CCC(C)=NO,inactive,–
Sc1nc2ccccc2s1,inactive,–

# Source: PubChem BioAssay (EPA / NIEHS)
